In all, about 33,000 sequences were measured (“E-score (-0.5 to 0.5)”: median about -0.053, highest 2% from about 0.37 on). Shown is part of a subset that was picked to be rich in the highest values.
Biological target: Hap1 (UniProt P0CE41)
Experiment: PBM E-score (8-mer binding enrichment) (E-score (-0.5 to 0.5)); higher = stronger / more preferred TF binding
Conditions: protein concentration: 200 nM; construct: GST-DNA-binding domain
In short: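 Universal all-10-mer Agilent arrays, fresh or stripped once, were converted to double-stranded form by primer extension. GST-tagged yeast transcription factors from PURExpress in vitro transcription/translation, full-length or DNA-binding domain only, were applied at about 100-200 nM and detected with fluorescent anti-GST. After masliner normalisation, the Universal PBM Analysis Suite scored each ungapped eight-base word together with its reverse complement by E-score.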

UniProt P0CE41, sequence (P0CE41 whole entry): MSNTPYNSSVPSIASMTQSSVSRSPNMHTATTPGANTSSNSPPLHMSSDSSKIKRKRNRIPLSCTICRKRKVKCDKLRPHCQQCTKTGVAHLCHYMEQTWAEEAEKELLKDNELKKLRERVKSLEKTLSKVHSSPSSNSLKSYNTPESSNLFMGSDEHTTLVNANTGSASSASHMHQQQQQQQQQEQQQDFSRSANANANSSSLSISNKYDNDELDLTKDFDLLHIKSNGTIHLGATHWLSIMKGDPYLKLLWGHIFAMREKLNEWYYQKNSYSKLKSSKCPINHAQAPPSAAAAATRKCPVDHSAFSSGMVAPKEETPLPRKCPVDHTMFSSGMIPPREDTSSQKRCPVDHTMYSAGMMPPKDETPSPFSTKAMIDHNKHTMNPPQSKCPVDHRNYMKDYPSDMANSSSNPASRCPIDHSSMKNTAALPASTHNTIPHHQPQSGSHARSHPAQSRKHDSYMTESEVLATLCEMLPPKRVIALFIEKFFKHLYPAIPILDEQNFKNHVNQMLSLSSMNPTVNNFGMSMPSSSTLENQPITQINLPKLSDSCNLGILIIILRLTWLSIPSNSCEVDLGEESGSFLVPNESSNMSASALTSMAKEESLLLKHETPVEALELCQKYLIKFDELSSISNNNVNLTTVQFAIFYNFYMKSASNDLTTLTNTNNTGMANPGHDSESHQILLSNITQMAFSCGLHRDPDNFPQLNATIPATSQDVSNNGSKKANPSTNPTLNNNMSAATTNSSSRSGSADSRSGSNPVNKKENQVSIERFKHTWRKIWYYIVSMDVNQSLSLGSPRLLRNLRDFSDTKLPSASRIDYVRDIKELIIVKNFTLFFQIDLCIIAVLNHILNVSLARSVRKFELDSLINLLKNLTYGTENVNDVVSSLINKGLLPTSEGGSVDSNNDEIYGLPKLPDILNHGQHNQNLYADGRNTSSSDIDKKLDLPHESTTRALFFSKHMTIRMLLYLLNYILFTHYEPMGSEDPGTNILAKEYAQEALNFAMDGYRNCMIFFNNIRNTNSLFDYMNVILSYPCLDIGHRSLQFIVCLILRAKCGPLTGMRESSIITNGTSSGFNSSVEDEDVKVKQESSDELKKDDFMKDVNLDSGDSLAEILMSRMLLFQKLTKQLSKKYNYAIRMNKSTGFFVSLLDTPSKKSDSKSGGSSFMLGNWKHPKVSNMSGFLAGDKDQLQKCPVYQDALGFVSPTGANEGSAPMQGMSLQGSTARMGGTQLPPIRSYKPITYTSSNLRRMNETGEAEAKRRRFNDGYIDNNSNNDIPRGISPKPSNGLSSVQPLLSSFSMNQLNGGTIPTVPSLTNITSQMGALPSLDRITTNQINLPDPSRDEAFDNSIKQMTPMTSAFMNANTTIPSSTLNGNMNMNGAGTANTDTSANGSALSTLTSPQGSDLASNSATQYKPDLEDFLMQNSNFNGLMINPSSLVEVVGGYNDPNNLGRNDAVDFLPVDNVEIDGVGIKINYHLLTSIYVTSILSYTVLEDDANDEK

Row | Sequence | PBM E-score
1 | AGACCGAC | 0.346
2 | CCCCGGTA | 0.334
3 | CTCGTAGC | -0.117
4 | AAGAAGGA | -0.21
5 | GCGGTATA | 0.0943
6 | GCTCGGAC | 0.403
7 | CTCGAAGA | -0.152
8 | TCGTACCA | -0.114
9 | AGCCGGGC | 0.173
10 | ATAGCCGC | 0.232
11 | CTCGCCGA | 0.276
12 | ATTCGGGA | 0.197
13 | CGGACGAC | 0.371
14 | AATTGTGG | -0.245
15 | CGGAGATC | 0.411
16 | CACCCCGA | 0.229
17 | GCCCCGAA | 0.333
18 | CGGTCCGC | 0.317
19 | AGCAATAC | -0.0164
20 | TCGGACCA | 0.381
21 | CGGCAATA | 0.408
22 | CACAGCTG | -0.194
23 | CTCCGAAG | 0.401
24 | CCTCCTCA | -0.13
25 | AATGCCGC | 0.295
26 | CGAGGCCA | 0.022

Row | Sequence | PBM E-score
27 | CACGCCAA | -0.148
28 | AAACACCG | 0.388
29 | CCGGAGCG | 0.359
30 | CGCGATAG | 0.2
31 | CCGAGCCG | 0.397
32 | ACGCACCG | 0.00605
33 | GCACGATA | 0.0171
34 | CTCAGGAA | -0.108
35 | ACGTCGGA | 0.256
36 | AAAAACTC | 0.0741
37 | AAGTCCGA | 0.467
38 | GGCCGCGA | 0.0621
39 | GAATCGAA | -0.142
40 | ATGCCGGG | 0.217
41 | ACAGACGC | -0.0711
42 | AGGGAATA | 0.127
43 | GAACCGGA | 0.382
44 | CCCGGAAG | 0.358
45 | AGAGCCGG | 0.263
46 | CTTAGGAC | -0.283
47 | TCTCCGCA | 0.299
48 | ACCGGCGA | 0.39
49 | AAAATCCG | 0.437
50 | GCTTGACA | -0.139
51 | CACGCCGA | 0.169
52 | ACGGAAAT | 0.432

Row | Sequence | PBM E-score
53 | AGGACCTA | 0.095
54 | CCTCCGAG | 0.335
55 | ATTTTCGG | 0.396
56 | ACGATACG | -0.263
57 | AAGACCGT | 0.0453
58 | CCTATCAA | -0.119
59 | AAAACCCT | -0.0696
60 | CATCCGCC | 0.244
61 | GAATCAGC | -0.175
62 | AGGTTGGC | 0.00268
63 | AAACCCTA | -0.136
64 | AGGCTATA | -0.157
65 | AGGGAACG | -0.0997
66 | ATCAAGCG | 0.0373
67 | ACGGCCGA | 0.419
68 | CGTGGTCC | -0.0363
69 | ATGGAGTC | -0.104
70 | AGAGGGCA | -0.162
71 | ACCCGGGC | 0.368
72 | CCGGTACG | 0.342
73 | ACGGATTA | 0.142
74 | ACGATACA | -0.216
75 | ATGGTGTG | -0.303
76 | GGATATCC | 0.236
77 | GCTCCGTA | 0.297
78 | AATGTCCT | -0.144

Row | Sequence | PBM E-score
79 | ACTGGGAG | -0.0791
80 | ACTACGGA | 0.238
81 | CGTTCCAG | -0.157
82 | GAATTTAC | 0.0854
83 | CGGCCGTA | 0.417
84 | GCAAGAGC | -0.151
85 | ATAACCGA | 0.386
86 | CAGTCCAC | -0.272
87 | GCCGGTGA | 0.274
88 | ACTCCGTG | 0.292
89 | CCCGACCG | 0.379
90 | CTGGTGAC | -0.288
91 | CGAAAGAG | 0.0191
92 | GGCGGTAA | 0.373
93 | GTCTCCGA | 0.332
94 | TACCATGA | -0.347
95 | ACCCGATA | 0.439
96 | CAAATAAG | 0.0685
97 | GTGTGTGA | -0.201
98 | ATTCCCCG | 0.286
99 | CCTTCGGC | 0.27
100 | GAAGCCGA | 0.308
101 | AGGAAAGA | -0.275
102 | AACGCGAA | 0.121

From the supplement of paper PMC3334620
